Hits are enriched below; roughly 1.1% of the tested compounds scored in any of these assays.
BH1578 lux ind: inducers of Vibrio cholerae quorum light production without autoinducers, primary screen, BH1578 luxS cqsA deficient, single point | V. cholerae BH1578 lux reporter, luminescence, 6 h | activation, % at 18.7 µM | 350,000 compounds, 0.16% hits | AID 588436, 2011; in the data active = activation mostly above about 9.7%, no sharp cut-off
PrPC TRFRET: inhibitors of human cell surface prion protein PrPC, primary screen, cell-based, TR-FRET; Major prion protein (Homo sapiens), P04156; TR-FRET read-out; 370,000 compounds, 0.43% hits; AID 720596, 2013; inhibition, % at 13.8 µM; in the data active = inhibition above about 24%
CCHF vOTU inh-1: CCHFV vOTU protease inhibitors, primary screen, biochemical, Pep-AMC substrate, fluorescence; inhibition, % at 11.5 µM; 370,000 compounds, 0.55% hits; Crimean-Congo hemorrhagic fever virus L polyprotein viral ovarian tumor (vOTU) protease …
Yp Topo-I inh: Yersinia pestis topoisomerase I inhibitors, primary screen, biochemical, cleavage product accumulation, plate reader, single point; Y. pestis Topo-I cleavage product accumulation; activity, % at 10 µM; 360,000 compounds, 0.064% hits; in the data active = activity above about 50%, passing the limit was not always enough
CCHF vOTU inh-2: CCHFV vOTU protease inhibitors, confirmation, biochemical, Pep-AMC substrate, fluorescence; shares compounds with CCHF vOTU inh-1; Recombinant CCHFV vOTU; inhibition, % at 11.5 µM; 1,900 compounds, 17% hits; AID 686976, 2013
Each line names hits and unclear results; the compound was inactive in the other large screens (follow-up assays come after a bar, where shown). Rule as the data show it, unless noted: active = inhibition above about 30%; inactive = the rest.

N#Cc1cccc(NC(=O)OCCN2C(=O)CCC23CCC(c2ccccc2)CC3)c1 (stereo not drawn)	none (no result: BH1578 lux ind, Yp Topo-I inh)
COC1C(OC(=O)/C=C/C=C/C=C/C=C/C(=O)O)CCC2(CO2)C1C1(C)OC1CC=C(C)C (stereo not drawn) (tested in a mixture with another compound)	CCHF vOTU inh-1 30 | CCHF vOTU inh-2 inactive
C=C1c2nc3ccccc3n2C=C(c2ccc(C)cc2)N1c1ccccc1	CCHF vOTU inh-1 35 (no result: BH1578 lux ind) | CCHF vOTU inh-2 inactive
COc1ccc(OC)c(NC(=O)CSc2nc(O)cc(=O)n2CC(C)C)c1	CCHF vOTU inh-1 32 | CCHF vOTU inh-2 inactive
COC(=O)[C@]12C[C@H](CC(=O)NCC3CCCCC3)C(=O)N(CCc3ccc(OC)c(OC)c3)C1=C[C@H](C(C)(C)C)O[C@@H]2C	CCHF vOTU inh-1 31 (no result: BH1578 lux ind, Yp Topo-I inh) | CCHF vOTU inh-2 inactive
c1ccc(CNc2nc(-c3ccccn3)nc3ccccc23)cc1	none
Nc1cnn(Cc2ccccc2F)c1	CCHF vOTU inh-1 34 | CCHF vOTU inh-2 inactive
CCc1nnc(N/N=C/c2c(F)cccc2Cl)n1N	CCHF vOTU inh-1 87.5 | CCHF vOTU inh-2 inactive
Cc1noc(NS(=O)(=O)c2ccc(NS(=O)(=O)c3ccc(C(C)(C)C)cc3)cc2)c1C	CCHF vOTU inh-1 30 | CCHF vOTU inh-2 inactive
COc1ccc2c(c1)Cc1sc(NC(=O)c3ccco3)nc1-2	CCHF vOTU inh-1 105 | CCHF vOTU inh-2 inactive
N#CCC[C@@H]1CC[C@]2(CCCN(C(=O)C3CCCC3)C2)O1	none (no result: BH1578 lux ind, Yp Topo-I inh)
O=C(NCc1cccnc1)c1sc2ccccc2c1Cl	none
COC(=O)c1c(Sc2ccccc2)c2ccccc2n1C	none
Cc1ccc(-c2ccc(NC(=O)C3C4C=CC(C4)C3C(=O)O)cc2)o1 (stereo not drawn)	none
CCCCCCCCN1C(=O)[C@@H](CC(=O)N2CCCCC2)C[C@@]2(C(=O)OC)C1=C[C@H](C(C)C)O[C@@H]2C1CC1	CCHF vOTU inh-1 32 (no result: BH1578 lux ind, Yp Topo-I inh) | CCHF vOTU inh-2 inactive
O=C1OC[C@H]2CCCC[C@@H](CO)ON12	none
COc1ccc(OC/C(O)=C(\C#N)c2nc3ccccc3[nH]2)cc1	none
O=C(Cn1cc(COc2ccc(Br)cc2)nn1)c1ccc(O)cc1	none
COC(=O)Cc1ccc(N(Cc2ccccc2F)S(=O)(=O)c2ccc(Cl)cc2)cc1	CCHF vOTU inh-1 32 | CCHF vOTU inh-2 inactive
CC(c1ccc(Cl)cc1)N(CCN(C)C)c1ccccn1 (stereo not drawn)	none (no result: BH1578 lux ind, Yp Topo-I inh)
CC1COCC(C)N1C1=C(Cl)C(=O)c2ccccc2C1=O (stereo not drawn)	CCHF vOTU inh-1 87 | CCHF vOTU inh-2 90
O=C(O)c1ccccc1NS(=O)(=O)c1ccc(N/N=C/c2ccc(O)c(O)c2)c([N+](=O)[O-])c1	CCHF vOTU inh-1 42 | CCHF vOTU inh-2 46
CCCCNC1=CC(=O)C(NCCCC)=CC1=O	none
Cc1ccc(C(=O)N/C(=C/c2cn(-c3ccccc3)nc2-c2ccccc2)C(=O)O)cc1	CCHF vOTU inh-1 39.1 | CCHF vOTU inh-2 inactive
CCCCCCN1CCS(=O)(=O)N(Cc2ccccc2)C(C(=O)OC)C1 (stereo not drawn)	none (no result: BH1578 lux ind, Yp Topo-I inh)
O=C(O)c1cccc(Cn2c(Cl)c(/C=N/NC(=O)c3cc4ccccc4cc3O)sc2=O)c1	CCHF vOTU inh-1 30.2 | CCHF vOTU inh-2 inactive
CCC1CCCCN1S(=O)(=O)c1ccc(NC(=O)c2ccncc2)cc1 (stereo not drawn)	none
COC(=O)CN(c1ccc(F)cc1)S(=O)(=O)c1ccccc1	none
Cc1ccccc1NC(=O)C1CCCN(S(=O)(=O)c2ccc3c(c2)C(C)(C)C(=O)N3C)C1 (stereo not drawn)	none
O=C(CCCSc1nc2sc3c(c2c(=O)[nH]1)CCC3)NCCCO	none
Cc1c(NC(=O)C(C)OC(=O)c2ccc([N+](=O)[O-])s2)c(=O)n(-c2ccccc2)n1C (stereo not drawn)	CCHF vOTU inh-1 41.0 | CCHF vOTU inh-2 45.1
COC1C(OC(=O)c2ccc(C)[nH]2)C(O)C(Oc2ccc3c(O)c(NC(=O)c4ccc(O)c(CC=C(C)C)c4)c(=O)oc3c2Cl)OC1(C)C (stereo not drawn)	CCHF vOTU inh-1 38 | CCHF vOTU inh-2 inactive
O=C1C=C(Nc2ccccc2)c2ccccc2C1=O	CCHF vOTU inh-1 55 | CCHF vOTU inh-2 73
FC(F)(F)C1=Nc2cccc3cccc(c23)N1	CCHF vOTU inh-1 41.4 | CCHF vOTU inh-2 inactive
COc1ccc(CC(=O)Nc2cc(Cl)ccc2C(=O)O)cc1	none
Cc1ccc(C(=O)Nc2ccccn2)cc1S(=O)(=O)N1CCOCC1	none
COc1ccc(C(C)C)cc1S(=O)(=O)NCc1ccccn1	none
C/C(=C\C(=O)c1cccnc1)Nc1ccc(O)cc1	CCHF vOTU inh-1 95 | CCHF vOTU inh-2 inactive
Cc1ccc2nsnc2c1S(=O)(=O)N(CCO)Cc1cc2cc3c(cc2[nH]c1=O)OCCO3	CCHF vOTU inh-1 43.5 | CCHF vOTU inh-2 inactive
CC(=O)N1CCN(c2ccnc3cc(Cl)ccc23)CC1	none
CCN(CC)c1ccc(/C=N/NC(=O)c2nnn(-c3nonc3N)c2C(C)C)c(O)c1	CCHF vOTU inh-1 31.4 | CCHF vOTU inh-2 inactive
Cc1occc1-c1nnc(-c2cc([N+](=O)[O-])cc([N+](=O)[O-])c2)o1	none
CCOC(=O)C(CCCCCCC(NC(C)=O)(C(=O)OCC)C(=O)OCC)(NC(C)=O)C(=O)OCC	none
COc1cc(/C=N/N=C2/NC(=O)C(CC(=O)O)S2)ccc1OCc1ccc(Cl)cc1 (stereo not drawn)	CCHF vOTU inh-1 34.1 | CCHF vOTU inh-2 inactive
CC(=O)Oc1ccccc1C(=O)Nc1ccccc1	none
CC(=O)N(C1=C(Cl)C(=O)c2ccccc2C1=O)C1CCCCC1	CCHF vOTU inh-1 100.1 | CCHF vOTU inh-2 98.4
COc1ccc(C(C)=O)c2c(O)cccc12	CCHF vOTU inh-1 30.6 | CCHF vOTU inh-2 inactive
CCOc1cccc(CNc2ccc(O)cc2)c1OCc1ccc(Cl)cc1Cl	CCHF vOTU inh-1 49.3 | CCHF vOTU inh-2 inactive
Cc1ccc(CN(C(=O)C(F)(F)F)C(C(=O)NC2CCCCC2)c2ccco2)cc1 (stereo not drawn)	CCHF vOTU inh-1 30 (no result: BH1578 lux ind) | CCHF vOTU inh-2 inactive
CCCCC[C@H](C)N1C[C@@H](COCc2ccccc2)Oc2cc(N3CCC[C@H]3C(N)=O)ccc2S1(=O)=O	CCHF vOTU inh-1 35.4 (no result: BH1578 lux ind, Yp Topo-I inh) | CCHF vOTU inh-2 inactive
C/C(=C\C(=O)c1ccccc1)Nc1ccc(O)cc1	CCHF vOTU inh-1 76 | CCHF vOTU inh-2 inactive
CCOC(=O)COc1ccc(S(=O)(=O)N2CCN(c3ccc(OC)cc3)CC2)cc1	CCHF vOTU inh-1 30 | CCHF vOTU inh-2 inactive
Cc1ccc(NC2=C/C(=N/S(=O)(=O)c3cccs3)c3ccccc3C2=O)cc1	CCHF vOTU inh-1 98 | CCHF vOTU inh-2 99
COc1ccccc1NS(=O)(=O)c1ccc(-c2cnc(C3CC3)o2)cc1	none
CN=C(Nc1ccc(C)c(C)c1)SC1CC(=O)N(c2ccc(OC)cc2)C1=O (stereo not drawn)	none

Screens (PubChem)
